Source: PubChem (National Center for Advancing Translational Sciences (NCATS))
KB-V1 MDR tox – kills drug-selected multidrug resistant KB-V1 cells. KB-V1 MDR cells viability, CellTiter-Glo, 72 h. Potency, µM (highest dose often 46.1 µM), hits mostly cytotoxic. 400,000 tested, 3.4% active. AID 1347076; also: nearly all actives have a fitted effect of over 60% in size
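Potencies derive from concentration-effect curves fitted to normalized luminescence (CellTiter-Glo) of KB-V1 cells treated for 72 h at 37 degrees C in phenol-red-free DMEM containing 10% FBS.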
TGFb SMAD3 inh – TGF-b pathway inhibition; HepG2 CAGA-GFP TGF-b/SMAD3 reporter, GFP fluorescence, 18 h; TGF-beta stimulated, 500 pg/mL final; Potency, µM (top dose mostly 46.1 µM), actives largely listed as inhibitors; 410,000 tested, 1.2% active; AID 588855; also: nearly all actives have a fitted effect of over 65% in size
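Smad-responsive CAGA-GFP expression was quantified in HEPG2 cells exposed to compounds and 500 pg/mL final TGF-beta for 18 h at 37 degrees C; unstimulated wells defined full inhibition.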
HepG2 viability – kills HepG2 cells in TGF-b inhibitor counter-screen | HepG2 CAGA-GFP viability, ATP luminescence, 18 h | Potency, µM (doses to about 46.1 µM), usual class: cytotoxic | 410,000 tested, 0.76% active
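HepG2 CAGA-GFP cells (1000/well, DMEM with 1% FBS) received compound, then TGF-beta at 500 pg/mL final, and were incubated 18 hours at 37 degrees C. Viability was read by CellTiter-Glo luminescence. Media-only wells were set as complete cell-killing and DMSO as no toxicity.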
KB-3-1 cytotox – KB-3-1 parental cell cytotoxicity | 400,000 tested, 1.4% active | Potency, µM (highest dose often 46.1 µM), usual class: cytotoxic | KB-3-1 viability, CellTiter-Glo ATP luminescence, 72 h | AID 1347075; also: nearly all actives have a fitted effect of over 60% in size
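Using CellTiter-Glo luminescence, growth of non-resistant KB-3-1 adenocarcinoma cells is assessed 72 h after pin-tool compound addition at 37 °C. Normalized responses across the concentration series yield fitted curves.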
ATXN2 expr inh – ATXN2 expression inhibition. Potency, µM (highest dose often 57 µM), most hits filed as inhibitors. 360,000 tested, 0.72% active. HEK-293 ATXN2-luciferase reporter, luminescence, 24 h; also: nearly all actives have a fitted effect of over 55% in size
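qHTS (up to 57 uM final) was run with 24 h compound exposure of reporter cells at 37 °C. Each well was multiplexed: SteadyGlo luminescence measured ATXN2-luciferase expression after a fluorogenic Gly-Phe-AFC viability readout (25 uM final).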
S2 tox – reduces viability in counter-screen for ATXN expression inhibitors | Potency, µM (series often up to 56.7 µM), usual class: cytotoxic | S2 cells (HEK-293 line with an ATXN2-luciferase reporter) viability, CellTiter-Fluor protease fluorescence, 24 h | 400,000 tested, 0.49% active; also: nearly all actives have a fitted effect of over 40% in size
Of the large screens only hits and unclear results are named; the others gave an inactive call; ! = not active in a repeat. An excerpt weighted towards active compounds, which were near 5.9% of everything screened. Calls follow the shape of the dose curve; as a rule, active = well fitted curve in the direction sought with a large enough effect; inconclusive = small, poorly fitted or top-dose-only effect, or another doubt; inactive = no such curve, though single readings can be large; an effect the other way counts as inactive or inconclusive.

COc1ccc(-c2nc3ccccc3n2Cc2ccc(C)cc2)cc1	TGFb SMAD3 inh inconclusive
CS(=O)(=O)N1CCc2cc(S(=O)(=O)NCc3ccccc3Cl)ccc21	TGFb SMAD3 inh inconclusive
O=S(=O)(c1ccccc1)N1CCN=C1SCc1cccc(Cl)c1	KB-V1 MDR tox inconclusive, TGFb SMAD3 inh 13µM, KB-3-1 cytotox inconclusive
COc1cccc(NC(=O)CC2SC(=Nc3ccccc3)NC2=O)c1 (stereo not given)	KB-V1 MDR tox 16µM, S2 tox inconclusive
Cc1cc(Oc2ccc3ccccc3c2)nc(SCC(=O)c2ccccc2)n1	KB-V1 MDR tox 16µM, TGFb SMAD3 inh inconclusive, KB-3-1 cytotox 18µM
C=CCn1c(SCc2nc3cc(C(=O)OC)ccc3c(=O)[nH]2)nc2sc(CC)cc2c1=O	KB-V1 MDR tox 5.2µM, S2 tox inconclusive
Cc1ccccc1NC(=O)CCC(=O)N/N=C/c1cc([N+](=O)[O-])ccc1O	KB-V1 MDR tox 21µM
C[C@]12CCC(=O)C=C1[C@@H]1C[C@@H]1[C@H]1[C@@H]3[C@@H]4C[C@@H]4[C@@]4(CCC(=O)O4)[C@@]3(C)CC[C@@H]12	ATXN2 expr inh inconclusive (no result: KB-V1 MDR tox, TGFb SMAD3 inh, HepG2 viability, KB-3-1 cytotox)
Cn1c(=S)c2[nH]c(SCc3cccnc3)nc2n(C)c1=O	KB-V1 MDR tox 16.4µM, TGFb SMAD3 inh inconclusive
Clc1cccc(-c2nc3ccc(Br)cn3c2Cc2ccsc2)c1	TGFb SMAD3 inh inconclusive, S2 tox inconclusive
Cc1ccccc1CNC(=O)c1oc2c(c1C)-c1nn(Cc3ccc(Cl)cc3)cc1CC2	none (no result: KB-V1 MDR tox, KB-3-1 cytotox, ATXN2 expr inh, S2 tox)
COc1ccc(C(=O)NCCS(=O)(=O)NCc2ccc3c(c2)OCO3)cc1	S2 tox inconclusive
O=C1C(=Cc2ccccc2Cl)CCc2ccccc21	KB-V1 MDR tox inconclusive, TGFb SMAD3 inh inconclusive, KB-3-1 cytotox 21µM
CCc1nnc(NC(=O)c2cc(=O)c3cc(C)c(C)cc3o2)s1	KB-V1 MDR tox inconclusive
COc1ccc(C(=O)/C=C/C(=O)N(CC(=O)NCCC(C)C)Cc2cccs2)c(O)c1	KB-V1 MDR tox 10µM (no result: ATXN2 expr inh, S2 tox)
O=C(NCC1(N2CCOCC2)CCCC1)c1cnn(-c2nccc(-c3cccs3)n2)c1C1CC1	none (no result: KB-V1 MDR tox, TGFb SMAD3 inh, HepG2 viability, KB-3-1 cytotox, ATXN2 expr inh)
Cc1cc(C)c2nc(N3CCCC(C(=O)NCc4cccc(Br)c4)C3)sc2c1 (stereo not given)	none (no result: ATXN2 expr inh, S2 tox)
COc1ccc(-c2nnc(NC(=O)c3ccc(S(=O)(=O)N4CCc5ccccc5C4)cc3)o2)cc1	KB-V1 MDR tox 10µM, KB-3-1 cytotox inconclusive, ATXN2 expr inh inconclusive, S2 tox inconclusive
O=[N+]([O-])c1ccccc1S(=O)(=O)NCCC1=CCCCC1	KB-V1 MDR tox 14.6µM
N=c1n(CCN2CCCCC2)c2ccccc2n1CC(O)c1cccc(Br)c1 (stereo not given)	KB-V1 MDR tox inconclusive, KB-3-1 cytotox inconclusive, ATXN2 expr inh inconclusive, S2 tox inconclusive
O=C(C1CC1)N1CCC(c2nc(-c3ccc(S(=O)(=O)NCC4CCCO4)cc3)no2)CC1 (stereo not given)	KB-V1 MDR tox inconclusive, TGFb SMAD3 inh inconclusive, KB-3-1 cytotox inconclusive
Cc1ccc2cc(/C=C/C(=O)c3ccco3)c(Cl)nc2c1	KB-V1 MDR tox inconclusive, TGFb SMAD3 inh inconclusive
COc1ccc(C(=O)N2CCCC2)cc1S(=O)(=O)N1CCOCC1	KB-3-1 cytotox 23µM
Cc1ccc(S(=O)(=O)N2[C@@H](c3ccc(Br)cc3)C(C(=O)O)=CC[C@H]2c2ccc(Cl)cc2)cc1	TGFb SMAD3 inh inconclusive
CCc1ccc(NC(=O)Cn2ccn(-c3ccc(OC)cc3)c(=O)c2=O)cc1	none (no result: KB-V1 MDR tox, KB-3-1 cytotox, ATXN2 expr inh, S2 tox)
c1ccc2c(c1)ccc1ccccc12	none
CC1=NN(C(=O)c2ccc(Br)cc2)C(O)(C(F)(F)OC(F)(F)F)C1 (stereo not given)	TGFb SMAD3 inh 16µM
CN(C)CC/C=C1/c2cc(F)ccc2Sc2ccc(Cl)cc21	TGFb SMAD3 inh inconclusive, ATXN2 expr inh inconclusive
COc1cc(/C=C2/SC(=O)NC2=O)ccc1OC(=O)c1ccco1	KB-V1 MDR tox inconclusive, KB-3-1 cytotox 10µM, S2 tox inconclusive
CC1=NN(C(=O)c2csc(C)c2)C(O)(C(F)(F)F)C1 (stereo not given)	none
Cc1cccc(/C=N\Nc2cn[nH]c(=O)c2Cl)c1	KB-V1 MDR tox 4.1µM
Cc1c(C(=O)NCC2(N3CCOCC3)CCCCCC2)cnn1-c1nccc(-c2ccccc2F)n1	none (no result: KB-V1 MDR tox, TGFb SMAD3 inh, HepG2 viability, KB-3-1 cytotox, ATXN2 expr inh)
Cc1ccc(S(=O)(=O)N2CCCN(S(=O)(=O)c3ccc4ccccc4c3)CC2)cc1	KB-V1 MDR tox 8.2µM
COc1ccc(-c2nc3c(c(=O)[nH]c(=O)n3Cc3ccccc3)n2CCO)cc1	none
O=C(O)C1(Cc2cccc(Nc3nccs3)n2)CCC(Oc2cccc(Cl)c2F)CC1 (stereo not given)	none (no result: KB-V1 MDR tox, TGFb SMAD3 inh, HepG2 viability, KB-3-1 cytotox, S2 tox)
COc1cc2nccc(Oc3ccc(NC(=O)NC4CC4)c(Cl)c3)c2cc1C(N)=O	ATXN2 expr inh 3.4µM (no result: KB-V1 MDR tox, TGFb SMAD3 inh, HepG2 viability, KB-3-1 cytotox, S2 tox)
CCC(C)Sc1cc(-c2nc3ccc(Cl)cn3c2NC2CCCCC2)ccc1OC (stereo not given)	KB-V1 MDR tox 10µM!, TGFb SMAD3 inh inconclusive, KB-3-1 cytotox inconclusive
Cc1nc(NC(=O)c2ccccc2)sc1Cc1ccc2c(c1)OCO2	KB-V1 MDR tox inconclusive, KB-3-1 cytotox inconclusive
Cc1cc(C)cc(NC(=O)CSc2nc3nc(C)cc(C)n3n2)c1	KB-V1 MDR tox 18µM
CCC(NC(=O)c1cccc(Cn2cc([N+](=O)[O-])cn2)c1)c1ccc(C(C)C)cc1 (stereo not given)	KB-V1 MDR tox 7.3µM, KB-3-1 cytotox inconclusive
CC(=O)Nc1ccc([C@H](C)C(=O)Nc2ncc(C(C)C)s2)cc1	ATXN2 expr inh 0.34µM (no result: KB-V1 MDR tox, TGFb SMAD3 inh, HepG2 viability, KB-3-1 cytotox, S2 tox)
COc1ccc(NC(C)=O)c(C)c1	none
Cc1nn2c(CN(C(=O)CN3CCOCC3)c3ccccc3)nnc2c2ccccc12	none
